# Experimental data as given in the supplement of paper PMC10981050.
# “And” between values parts separate entries of the source, which are not always exact repeats. Equal entries are not always repeated.
# Tests used:
# Assay in all cases: cell viability relative to vehicle control; higher = less cytotoxic
# Details in all cases: 10 µM
# [1] = system: K562
# Summary of the method: (§1)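 Each screen used CRISPR-edited mutant and wild-type clones from four leukaemia lines. Compounds were acoustically dispensed at a single 10 µM dose, and CellTiter-Glo luminescence was read after 48 h with the supernatant first removed. Viability was analysed in Genedata Screener and given as percent of the on-plate vehicle control.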
# [2] = system: MARIMO
# Summary of the method: as §1
# [3] = system: MOLM14
# Summary of the method: as §1
# [4] = system: OCI-AML2
# Summary of the method: as §1
Compound,cell viability ([1]; SRSF2 genotype: SRSF2 P95H/wt),cell viability ([1]; SRSF2 genotype: SRSF2 wt/wt),cell viability ([2]; SRSF2 genotype: SRSF2 P95H/wt),cell viability ([2]; SRSF2 genotype: SRSF2 wt/wt),cell viability ([3]; SRSF2 genotype: SRSF2 P95H/wt),cell viability ([3]; SRSF2 genotype: SRSF2 wt/wt),cell viability ([4]; SRSF2 genotype: P95H/wt),cell viability ([4]; SRSF2 genotype: wt/wt)
CC1(C)[C@@H](O[C@H]2O[C@H](C(=O)O)[C@@H](O)[C@H](O)[C@H]2O[C@@H]2O[C@H](C(=O)O)[C@@H](O)[C@H](O)[C@H]2O)CC[C@]2(C)[C@H]3C(=O)C=C4[C@@H]5C[C@@](C)(C(=O)O)CC[C@]5(C)CC[C@@]4(C)[C@]3(C)CC[C@@H]12 [Ammonium Glycyrrhizinate (AMGZ)],101% and 111%,107%,107%,102%,104%,106%,112%,95.4%
"CC(C)C12CCC(C)(CC1)O2 [1,4-Cineole]",104% and 101%,104%,103%,103%,105%,110%,99.4%,97.7%
C#C[C@]1(O)CC[C@H]2[C@@H]3CCC4=CC(=O)CC[C@@H]4[C@H]3CC[C@@]21CC [Levonorgestrel (Levonelle)],104% and 102%,101%,95.7%,109%,104%,103%,105%,108%
COc1ccc(S(=O)(=O)N(CCO)c2ccccc2CN(C)C/C=C/c2ccc(Cl)cc2)cc1 [KN-93 Phosphate],38.5% and 44%,51.6%,33.5%,27.9%,45.5%,41.8%,35.6%,33.4%
Cc1ccc2oc(=O)ccc2c1 [6-Methylcoumarin],99.5% and 87.8%,91.3%,97.3%,98.6%,95%,101%,91.1%,107%
CC(=O)Nc1ccc(C(=O)Nc2ccccc2N)cc1 [CI994 (Tacedinaline)],59.2% and 64.7%,66%,37.9%,41.3%,31.6%,25.8%,24.3%,30%
C[C@H](C[C@H](O)[C@H]1OC1(C)C)C1=C2C[C@H](O)[C@H]3[C@@]4(C)CCC(=O)C(C)(C)[C@@H]4CC[C@]3(C)[C@@]2(C)CC1 [Alisol B],81.2% and 83.7%,78.7%,70.8%,48.2%,86.7%,87.4%,70.3%,72.7%
CN[C@@H]1[C@H](O)[C@H](NC)[C@H]2O[C@@]3(O)C(=O)C[C@@H](C)O[C@H]3O[C@@H]2[C@H]1O [Spectinomycin 2HCl],101% and 102%,93.5%,103%,102%,104%,99%,106%,94.4%
C=C1C(=O)O[C@@H]2/C=C(\C)CC/C=C(\C)CC[C@@H]12 [Costunolide],23.8% and 32%,41.4%,25.3%,17.8%,3.29%,5.5%,2.25%,7.11%
C[C@H]1O[C@@H](O[C@H]2CC[C@@]3(C)[C@@H](CC[C@]4(C)[C@@H]3C=CC3=C5CC(C)(C)CC[C@]5(CO)[C@@H](O)C[C@]34C)[C@]2(C)CO)[C@H](O[C@@H]2O[C@H](CO)[C@@H](O)[C@H](O)[C@H]2O)[C@@H](O[C@@H]2O[C@H](CO)[C@@H](O)[C@H](O)[C@H]2O)[C@H]1O [Buddlejasaponin IVb],96.5% and 97%,97.8%,98.4%,108%,98.3%,102%,101%,106%
